In PubChem BioAssay (Tox21) one finds outcome data, which are given here for 27 compounds.

Records with an inconclusive call do not appear. Calls of active or inactive are those of the source. The call rests on the fitted dose curve; in most records, active means well fitted activation curve with a large enough effect in the signal ratio in the repeat runs (not every such curve was filed as active); inconclusive means weak or mixed curves, or effect the other way; inactive means no such curve, though single readings can be large or run the other way; the % refers to the signal ratio.

Chain of Peroxisome proliferator-activated receptor gamma (Homo sapiens) (P37231 whole entry, looked up): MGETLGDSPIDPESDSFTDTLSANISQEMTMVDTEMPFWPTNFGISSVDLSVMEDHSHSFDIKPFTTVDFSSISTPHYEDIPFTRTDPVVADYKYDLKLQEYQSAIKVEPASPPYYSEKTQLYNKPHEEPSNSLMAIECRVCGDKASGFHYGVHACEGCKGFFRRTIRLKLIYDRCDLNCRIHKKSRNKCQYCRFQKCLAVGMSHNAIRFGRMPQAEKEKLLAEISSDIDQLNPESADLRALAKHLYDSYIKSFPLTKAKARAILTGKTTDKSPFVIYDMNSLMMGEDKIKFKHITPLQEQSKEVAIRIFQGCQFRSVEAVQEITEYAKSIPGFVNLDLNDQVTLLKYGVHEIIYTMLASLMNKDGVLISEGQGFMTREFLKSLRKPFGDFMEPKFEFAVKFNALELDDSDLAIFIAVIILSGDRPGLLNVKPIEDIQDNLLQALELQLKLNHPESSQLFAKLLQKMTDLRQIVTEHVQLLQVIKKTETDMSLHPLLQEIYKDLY

In this assay the target is Peroxisome proliferator-activated receptor gamma (Homo sapiens) (UniProt P37231). Briefly: qHTS assay to identify small molecule agonists of the peroxisome proliferator-activated receptor gamma (PPARg) signaling pathway (AID 743094). The settings on record: HEK293H PPARg-UAS-bla, beta-lactamase FRET ratio, 17 h; series mostly up to 57 µM. The method, boiled down:
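Stably transfected HEK293H cells (GeneBLAzer PPARg UAS-bla) were incubated with test substances for 17 h at 37C after a 5 h pre-incubation; beta-lactamase activity was then detected by FRET substrate fluorescence.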
On to `COC(=O)/C=C(\C)CCC=C(C)C`, for which the outcome was inactive.

As to `CNC(C)=O`, the result was inactive.

For `CCN1CCN(C(=O)N[C@@H](C(=O)N[C@@H]2C(=O)N3[C@@H]2SC(C)(C)[C@H]3C(=O)O)c2ccccc2)C(=O)C1=O`, the result was inactive.

Regarding `Cc1ccc(O)c([N+](=O)[O-])c1`, the result was inactive.

As to `CC(C)(C)C(=O)CC(=O)C(C)(C)C`, the result was inactive.

As for `CC(=O)Nc1ccc(OCCOCCOc2ccc(NC(C)=O)cc2)cc1`, the result was inactive.

Consider `Cc1ccc(NC(N)=O)cc1`, for which the outcome was inactive.

`CC(C)(C)c1ccc(N)cc1`: the result was inactive.

Turning to `NS(=O)(=O)c1cc2c(cc1C(F)(F)F)NCNS2(=O)=O`, the result was inactive.

For the compound `CC(CC(=O)Cl)CC(C)(C)C` (configuration not stated), the result was inactive.

For the compound `NNC(=O)CCCCC(=O)NN`, the outcome was inactive.

On to `COCCCOc1cc(C[C@@H](C[C@H](N)[C@@H](O)C[C@H](C(=O)NCC(C)(C)C(N)=O)C(C)C)C(C)C)ccc1OC`, for which the outcome was inactive.

On to `CCCCS`, for which the outcome was inactive.

As for `C[Si](C)(C)O[Si](O)(O)O`, the result was inactive.

For the compound `C/C=C(\C)C=O`, the outcome was inactive.

`CCCCCCCCCCCBr`: the outcome was inactive.

For `CCc1ccc(CC)cc1`, the outcome was inactive.

Take `CC(C)(O)c1ccc(C(C)(C)O)cc1`: the outcome was inactive.

In the case of `O=C(OOC(=O)c1ccccc1)c1ccccc1`, the result was inactive.

Turning to `Cc1cc(C)c(C)c(C)c1`, the outcome was inactive.

Take `CC(CN1CC(=O)NC(=O)C1)N1CC(=O)NC(=O)C1` (configuration not stated): the result was inactive.

In the case of `Cc1ccc(Br)cc1`, the result was inactive.

Consider `CC(=O)OC/C=C(/C)CCC=C(C)C`, for which the outcome was inactive.

Turning to `CCCCCCCCCCCCCCBr`, the outcome was inactive.

With `NCC1CCC(C(=O)Oc2ccc(CCC(=O)O)cc2)CC1` (configuration not stated), the outcome was inactive.

Take `C=COCCCCO`: the outcome was inactive.

In the case of `Cc1cc(C)c(N)c(Cl)c1`, the result was inactive.
